This note sets out measurements from ChEMBL document CHEMBL3988442, “University of Dundee, Small-Polar-MMV Screening Library” (2021).

In all, about 38,000 compounds went through this assay and about 1,200 (3.2%) showed an effect of 50% or more. The median lay at about -58%. The sample holds strong results, similar compounds and a random draw of the others, so the mix is not that of the screen.

This experiment deals with Plasmodium falciparum. Description: Calibr Malaria Delayed Death Assay SOP. It counts as functional, organism-based. More on the design: scale not given: in the data most compounds retested in dose-response had high values. To be noted: concentration 4.99e-06 (unit not given; other assays of the set use mol/L).
In the case of `Cn1cc(C(=O)N2CCCC(CN3CCCC3=O)C2)cn1` (centres undefined), the “Percent Effect” value is given as -14.99%.

For the compound `COc1cc(C#N)ccc1OC12CCCN(CC1)C2` (centres undefined), the “Percent Effect” value is given as -68.61%.

On to `Clc1cc(NCc2ncc[nH]2)nc2[nH]ccc12`, for which the “Percent Effect” value is on record as -55.12%.

Turning to `O=C(C1=COCCO1)N1CC(Oc2nc3c(Cl)cccc3s2)C1`, the “Percent Effect” value was found to be -117.3%.

On to `Cc1cc(C)n(C2CN(CC(=O)N(C)Cc3ccc(C)o3)C2)n1`, for which the “Percent Effect” value was -1.347%.

Consider `O=C(O)C(F)(F)F.O=C(O)C(F)(F)F.O=S(=O)(C1CC1)N1CCC2(CCCN(Cc3ccccn3)C2)C1` (centres undefined), for which the “Percent Effect” value is 8.867%.

For the compound `O=C(c1ccccn1)N1CCN(c2cnnc(N3CCCC3)c2)CC1`, the “Percent Effect” value is on record as -112.9%.

Turning to `Cc1cc(NC(=O)N2CCCC2C(C)(C)O)c2ncccc2c1` (centres undefined), the “Percent Effect” value was -22.81%.

For `COC(=O)CCC(=O)NCc1cccnc1N1CCc2ccccc2C1`, the “Percent Effect” value is reported as 58.06%.

As to `Fc1cccc(Cl)c1CNCCCOc1ccccn1`, the “Percent Effect” value is reported as 9.624%.

Turning to `Cc1nc(NC2CCN(C(=O)C3CC3)CC2)c2cnn(C)c2n1`, the “Percent Effect” value is -160.6%.

As for `CNC(=O)CCN1CCCC1c1ccccc1Br` (centres undefined), the “Percent Effect” value was found to be -26.77%.

In the case of `O=C(CN1CCC(c2nnc(C(F)(F)F)o2)CC1)Nc1cccc(Cl)c1`, the “Percent Effect” value stood at -52.49%.

For `Cl.Cl.NCC1[C@H]2CN(CCc3ccccc3)C[C@@H]12` (some centres undefined), the “Percent Effect” value is recorded as 86.43%.

Turning to `O=C(c1cnccn1)N1CCCC(c2cccc(-n3ccnc3)n2)C1` (centres undefined), the “Percent Effect” value was -38.64%.

As for `COc1ccc(CN(C)CC(=O)c2ccc3[nH]c(=O)[nH]c3c2)cc1F`, the “Percent Effect” value is -24.42%.

For the compound `CN(C)c1ncccc1CNS(=O)(=O)c1cc(F)ccc1F`, the “Percent Effect” value is on record as -126.3%.

Consider `Cc1ccc(C)c(OCCN(C)C(=O)CCc2cn[nH]c2)c1`, for which the “Percent Effect” value was -90.4%.

In the case of `O=C(NC[C@H]1CCCC[C@H]1O)c1ccc2nc(-c3ccco3)[nH]c2c1`, the “Percent Effect” value is given as -121.1%.

Turning to `CN(CCCO)C(=O)c1cc(COc2ccc3c(c2)CCCC3)on1`, the “Percent Effect” value was found to be -142.4%.

For `CCOc1ccc(C(C)Nc2ncnc3c2CCNC3)cc1OCC` (centres undefined), the “Percent Effect” value is reported as 46.78%.

With `CNC(=O)C1(c2cnccn2)CCCN1C(=O)c1cccnc1OC` (centres undefined), the “Percent Effect” value is recorded as -138.6%.

Consider `CC(C)S(=O)(=O)CCN1CCc2c(ncn2C2CC2)C1`, for which the “Percent Effect” value was -95.89%.

On to `Nc1cccnc1N1CCC(O)CC1`, for which the “Percent Effect” value is given as -81.29%.

Take `COc1cccc(CNCc2ccc(F)cc2Cl)c1O`: the “Percent Effect” value is 78.71%.

Regarding `Cc1ccc(CNC(=O)C2=NOC3(CCCNC3)C2)cc1` (centres undefined), the “Percent Effect” value is recorded as -11.58%.

As for `COCCCN1CC2(CCCN(c3ncc(Cl)cc3F)C2)CCC1=O` (centres undefined), the “Percent Effect” value is given as -81.54%.

Turning to `Cc1cnc(N2C[C@@H]3CN(Cc4ccco4)CCC[C@]3(C(=O)O)C2)nc1.O=C(O)C(F)(F)F`, the “Percent Effect” value is -71.37%.

`O=C(c1cncc(NCC2COc3ccccc3C2)n1)N1CCCC1` (centres undefined): the “Percent Effect” value is reported as -147.2%.

For the compound `COc1cc2c(cc1CN1CCCCC1CN1CCOCC1)CCC2` (centres undefined), the “Percent Effect” value is given as 64.85%.

For `CC(C)C(CNCc1cccc2c1OCO2)N1CCOCC1` (centres undefined), the “Percent Effect” value came to 75.82%.

As to `CN1CCN([C@H]2COC[C@@H]3CN(Cc4cccnc4)C[C@@H]32)CC1`, the “Percent Effect” value is -16.78%.

Consider `O=c1[nH]c(NC2CCCC2)nc2nccc(-c3cccs3)c12`, for which the “Percent Effect” value was 55.34%.

Consider `c1nc(N2CCc3[nH]cnc3C2)c2cc[nH]c2n1`, for which the “Percent Effect” value is on record as -49.27%.

Consider `O=C(O)C(F)(F)F.O=C1CCCN1Cc1nnc2n1CCN(Cc1ccoc1)CC2`, for which the “Percent Effect” value turned out to be -13.9%.

In the case of `Cc1cccc(N2CC[C@H]3CO[C@H](CN(C)Cc4ccco4)[C@H]3C2)n1`, the “Percent Effect” value was 48.83%.

As for `CCCN1CCCN(S(=O)(=O)c2cnc3onc(C)c3c2)CC1`, the “Percent Effect” value is on record as -59.23%.

As to `O=C(NC1CCCN(CCCc2ccccc2)C1)C1=CCCCC1` (centres undefined), the “Percent Effect” value is listed as -1.379%.

As to `COCCN1CCCCC12CC(=O)N(c1cccc(C#N)c1)C2.O=C(O)C(F)(F)F` (centres undefined), the “Percent Effect” value is -143.4%.

Turning to `Cc1noc(Cl)c1CCC(=O)N1CCN(c2cnccn2)CC1`, the “Percent Effect” value is -135.5%.

As for `CCC(=O)NCC(=O)NC(C)c1ccc(OCCC(C)C)cc1` (centres undefined), the “Percent Effect” value was 22.17%.

With `CN1CC2(CCN(c3ncnc4c3CCNC4)CC2)OC1=O`, the “Percent Effect” value is listed as -26.92%.

Turning to `CC1CCCN(C(=O)Nc2cccc(CN3CCOC3=O)c2)C1` (centres undefined), the “Percent Effect” value was -90.51%.

With `Cc1ncc(CN2CCCC2)c2cc(C(=O)c3ccc(Br)cc3)oc12.Cl`, the “Percent Effect” value stood at 66.17%.

Turning to `CCCn1ccnc1CN1CCC(O)(CN2CCCCC2)C1` (centres undefined), the “Percent Effect” value was 17.5%.

In the case of `Cc1n[nH]c(C)c1CNCC(O)c1ccc(F)c(F)c1` (centres undefined), the “Percent Effect” value came to 14.72%.

Take `COc1cc(CCC(=O)NC(C)C)ccc1OCC(F)(F)F`: the “Percent Effect” value is -88.73%.

Take `c1cncc(-c2ccc3c(c2)CCC32CCNCC2)c1`: the “Percent Effect” value stood at 86.19%.

As for `C=Cn1ncc(CN2C[C@@H]3C[C@@H](O)CN3C[C@H]2Cc2ccccc2)c1C`, the “Percent Effect” value is listed as 32.93%.

For `O=C(NC[C@H]1OC[C@@H]2CCN(Cc3ccco3)C[C@@H]21)c1ccsc1.O=C(O)C(F)(F)F`, the “Percent Effect” value is recorded as -100.7%.

For `COCC1c2nnn(C)c2CCN1C(=O)Cc1ccccn1` (centres undefined), the “Percent Effect” value was -28.75%.

With `Cc1cc(C(=O)N2CCn3cc(CN(C)C)nc3C2)no1`, the “Percent Effect” value is listed as -39.89%.

For the compound `CC(NCCCN1CCCC1=O)c1cc(Br)ccc1O` (centres undefined), the “Percent Effect” value turned out to be 50.26%.

On to `Cc1ccsc1CNCCCOc1ccccn1`, for which the “Percent Effect” value is recorded as 53.78%.

In the case of `Cc1nc(C)c(CNCC2CCCn3ccnc32)s1` (centres undefined), the “Percent Effect” value is -88.04%.

As for `COCC(=O)N(Cc1ccc2[nH]ccc2c1)C1CC1`, the “Percent Effect” value is on record as -74.09%.

As for `Cn1cc(-c2ncnc3c2CCN(C(=O)c2cnccn2)CC3)cn1`, the “Percent Effect” value is -80.91%.

As to `COc1ccc(-c2cc(N)ccn2)c(OC)c1OC`, the “Percent Effect” value is recorded as -13%.

For `Cc1nc[nH]c1-c1nccn1CCN1CCCOC1=O`, the “Percent Effect” value was found to be -113%.

On to `CN(C)CCN1C[C@@H]2CN(c3ccccc3)C[C@@H]2C1=O.O=C(O)C(F)(F)F`, for which the “Percent Effect” value is -48.1%.

For `CCN(CC)S(=O)(=O)c1ccc(C(=O)NC(C)(C)C)cc1`, the “Percent Effect” value is recorded as -100.9%.

As to `Cn1cc(CN2C[C@@H]3CCC[C@@H](OCc4cccnc4)[C@@H]3C2)cn1`, the “Percent Effect” value was -83.15%.

As for `CCN(CC1CN(Cc2nc(C3CC3)no2)CCO1)c1cccnn1` (centres undefined), the “Percent Effect” value is on record as 72.53%.

Take `O=S(=O)(C1CC1)N1CCc2ncnc(N3CCOCC3)c2CC1`: the “Percent Effect” value is on record as -72.08%.
